We go through four compounds from PubChem BioAssay AID720690 (Broad Institute, 2013).

Results with a measured potency or affinity are listed apart. Active and inactive are the calls of the source.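 How the source made its calls: active means every repeat run showing a signal drop whose fitted half-maximal concentration is at most twice the top tested concentration; inconclusive means repeat runs disagree, or flat partial drop, or poor fit; inactive means the rest.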

This experiment in a line: HEK293T cytotoxicity, dose response, cytotoxicity control for miR-122 modulator project, cell-based, activator set, cherry-pick (AID 720690). The following applies: HEK293T viability, CellTiter-Glo luminescence, 48 h; series mostly up to 26 µM. For orientation: In ATP-based viability assays light output follows the ATP content of the culture.

Consider `Cc1ccc(-n2c(Cc3ccccc3)n[nH]c2=S)cc1`, for which the result was inactive.

Turning to `COc1ccc(C#Cc2ccc3c(c2)O[C@@H](CN(C)C(=O)CN2CCOCC2)[C@@H](C)CN([C@H](C)CO)S3(=O)=O)cc1`, the compound was classed as inactive.

`Cn1c(-c2ccc(N)cc2)nc2ccccc21`: the compound was classed as inactive.

As for `CCCNC(=O)C[C@H]1CC[C@@H]2[C@H](COc3ccc(NC(=O)c4cccs4)cc3C(=O)N2C)O1`, the result was inactive.
